Assay in all cases: RNA Bind-n-Seq (nitrocellulose filter binding and sequencing); miR-122 guide loaded in AGO2; 60 min incubation; 30 mM Tris pH 8.0, 100 mM potassium acetate, 2 mM magnesium acetate, 0.5 mM TCEP, 0.005% NP-40, 0.01 mg/ml yeast tRNA; 3 nM AGO2-miR-122, 100 nM RNA library; 60; high values mean tight binding
Conditions in all cases: protein: recombinant; tags: His6 (N-terminal, pFastBac HTA)

One assay deals with AGO2 L192P (Homo sapiens, UniProt Q9UKV8 1-859, L192P;S387D;S824A;S828D;S831D;S834A). An outline of the steps: (§1)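 Fold enrichment is each target's read fraction divided by its read fraction in the input library. Sf9 insect cells expressed His-tagged AGO2 from baculovirus; the protein was loaded with a synthetic guide RNA and purified by Ni-NTA and a biotinylated capture oligo. The bound RNA was extracted, reverse-transcribed, barcode-amplified and sequenced on Illumina.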

The target of a further assay is AGO2 A367P (Homo sapiens, UniProt Q9UKV8 1-859, A367P;S387D;S824A;S828D;S831D;S834A). An outline of the steps: as §1
The next assay has as its target AGO2 T357M (Homo sapiens, UniProt Q9UKV8 1-859, T357M;S387D;S824A;S828D;S831D;S834A). An outline of the steps:
as §1

The next assay deals with AGO2 F182del (Homo sapiens, UniProt Q9UKV8 1-859, S387D;S824A;S828D;S831D;S834A;del182-182). The essentials:
as §1

Sequence of AGO2 T357M (Q9UKV8 whole entry T357M/S387D/S824A/S828D/S831D/S834A): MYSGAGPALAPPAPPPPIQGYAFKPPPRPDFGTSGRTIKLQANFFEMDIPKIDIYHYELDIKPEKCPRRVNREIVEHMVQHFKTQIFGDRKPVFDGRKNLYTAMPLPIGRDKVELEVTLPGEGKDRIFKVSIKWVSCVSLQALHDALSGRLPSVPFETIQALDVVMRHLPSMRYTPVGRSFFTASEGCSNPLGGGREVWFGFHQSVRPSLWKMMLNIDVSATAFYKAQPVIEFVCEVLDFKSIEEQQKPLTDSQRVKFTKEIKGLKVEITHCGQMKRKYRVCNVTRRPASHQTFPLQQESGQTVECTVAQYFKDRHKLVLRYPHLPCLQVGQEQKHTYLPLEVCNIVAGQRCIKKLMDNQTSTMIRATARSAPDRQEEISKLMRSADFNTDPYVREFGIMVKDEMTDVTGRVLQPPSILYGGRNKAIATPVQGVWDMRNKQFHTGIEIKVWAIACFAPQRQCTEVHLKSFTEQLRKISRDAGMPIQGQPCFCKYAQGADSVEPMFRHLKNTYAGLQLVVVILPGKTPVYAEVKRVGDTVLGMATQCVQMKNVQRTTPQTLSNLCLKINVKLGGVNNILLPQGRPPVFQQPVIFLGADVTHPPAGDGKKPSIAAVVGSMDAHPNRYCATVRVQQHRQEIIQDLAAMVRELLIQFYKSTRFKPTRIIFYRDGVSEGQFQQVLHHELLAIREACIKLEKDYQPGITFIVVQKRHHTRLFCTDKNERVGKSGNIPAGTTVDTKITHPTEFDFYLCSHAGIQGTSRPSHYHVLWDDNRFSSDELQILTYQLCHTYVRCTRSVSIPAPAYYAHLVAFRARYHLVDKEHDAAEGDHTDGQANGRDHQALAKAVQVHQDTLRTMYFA
Sequence of AGO2 A367P (Q9UKV8 whole entry A367P/S387D/S824A/S828D/S831D/S834A): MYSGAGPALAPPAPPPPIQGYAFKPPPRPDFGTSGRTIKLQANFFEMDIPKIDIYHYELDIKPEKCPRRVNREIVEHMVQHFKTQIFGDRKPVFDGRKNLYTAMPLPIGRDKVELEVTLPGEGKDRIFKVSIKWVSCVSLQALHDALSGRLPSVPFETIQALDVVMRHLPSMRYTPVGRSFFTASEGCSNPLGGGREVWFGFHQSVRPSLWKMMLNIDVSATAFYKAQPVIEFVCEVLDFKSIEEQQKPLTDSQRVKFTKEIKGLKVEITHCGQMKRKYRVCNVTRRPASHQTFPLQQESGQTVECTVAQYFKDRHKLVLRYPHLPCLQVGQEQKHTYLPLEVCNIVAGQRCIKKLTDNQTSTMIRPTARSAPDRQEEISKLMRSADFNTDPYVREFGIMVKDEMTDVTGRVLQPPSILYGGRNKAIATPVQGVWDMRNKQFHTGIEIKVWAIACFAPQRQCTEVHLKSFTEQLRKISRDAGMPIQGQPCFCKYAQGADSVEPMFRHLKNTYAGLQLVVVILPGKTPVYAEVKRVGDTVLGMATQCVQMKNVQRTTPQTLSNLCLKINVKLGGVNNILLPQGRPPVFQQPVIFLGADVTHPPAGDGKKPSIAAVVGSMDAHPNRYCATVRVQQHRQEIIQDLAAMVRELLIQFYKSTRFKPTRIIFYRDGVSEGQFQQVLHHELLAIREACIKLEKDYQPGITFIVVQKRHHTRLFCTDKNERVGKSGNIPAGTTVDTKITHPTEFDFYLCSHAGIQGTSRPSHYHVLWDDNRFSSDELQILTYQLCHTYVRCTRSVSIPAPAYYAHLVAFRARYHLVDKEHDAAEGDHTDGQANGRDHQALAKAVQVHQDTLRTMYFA
Sequence of AGO2 F182del (Q9UKV8 other isoform, or with tags, fused parts or gaps S387D;S824A;S828D;S831D;S834A;del182-182): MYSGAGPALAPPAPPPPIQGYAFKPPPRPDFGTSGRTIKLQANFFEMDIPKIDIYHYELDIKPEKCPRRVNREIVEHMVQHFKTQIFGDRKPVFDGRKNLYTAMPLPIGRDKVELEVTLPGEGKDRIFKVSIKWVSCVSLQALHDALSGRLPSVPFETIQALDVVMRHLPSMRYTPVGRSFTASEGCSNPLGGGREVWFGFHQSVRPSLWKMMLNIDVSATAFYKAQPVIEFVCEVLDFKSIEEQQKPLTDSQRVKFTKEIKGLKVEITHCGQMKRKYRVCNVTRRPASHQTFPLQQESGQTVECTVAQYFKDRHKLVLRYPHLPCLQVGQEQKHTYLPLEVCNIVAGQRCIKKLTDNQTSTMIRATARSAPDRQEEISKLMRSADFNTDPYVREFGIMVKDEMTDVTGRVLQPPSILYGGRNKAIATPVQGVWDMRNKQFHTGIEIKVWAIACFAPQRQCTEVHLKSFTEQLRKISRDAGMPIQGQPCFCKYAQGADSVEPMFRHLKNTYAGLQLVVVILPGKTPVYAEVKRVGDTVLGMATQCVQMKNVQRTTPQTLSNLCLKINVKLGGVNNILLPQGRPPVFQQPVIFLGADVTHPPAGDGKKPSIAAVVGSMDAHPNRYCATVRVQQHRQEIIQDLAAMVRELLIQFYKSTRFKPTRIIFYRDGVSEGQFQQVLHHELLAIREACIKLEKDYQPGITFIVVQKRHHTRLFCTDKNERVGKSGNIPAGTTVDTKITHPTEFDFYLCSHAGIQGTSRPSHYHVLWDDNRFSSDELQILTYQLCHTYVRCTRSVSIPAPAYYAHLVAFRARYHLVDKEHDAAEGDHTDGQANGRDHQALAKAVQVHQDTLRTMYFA
Sequence of AGO2 L192P (Q9UKV8 whole entry L192P/S387D/S824A/S828D/S831D/S834A): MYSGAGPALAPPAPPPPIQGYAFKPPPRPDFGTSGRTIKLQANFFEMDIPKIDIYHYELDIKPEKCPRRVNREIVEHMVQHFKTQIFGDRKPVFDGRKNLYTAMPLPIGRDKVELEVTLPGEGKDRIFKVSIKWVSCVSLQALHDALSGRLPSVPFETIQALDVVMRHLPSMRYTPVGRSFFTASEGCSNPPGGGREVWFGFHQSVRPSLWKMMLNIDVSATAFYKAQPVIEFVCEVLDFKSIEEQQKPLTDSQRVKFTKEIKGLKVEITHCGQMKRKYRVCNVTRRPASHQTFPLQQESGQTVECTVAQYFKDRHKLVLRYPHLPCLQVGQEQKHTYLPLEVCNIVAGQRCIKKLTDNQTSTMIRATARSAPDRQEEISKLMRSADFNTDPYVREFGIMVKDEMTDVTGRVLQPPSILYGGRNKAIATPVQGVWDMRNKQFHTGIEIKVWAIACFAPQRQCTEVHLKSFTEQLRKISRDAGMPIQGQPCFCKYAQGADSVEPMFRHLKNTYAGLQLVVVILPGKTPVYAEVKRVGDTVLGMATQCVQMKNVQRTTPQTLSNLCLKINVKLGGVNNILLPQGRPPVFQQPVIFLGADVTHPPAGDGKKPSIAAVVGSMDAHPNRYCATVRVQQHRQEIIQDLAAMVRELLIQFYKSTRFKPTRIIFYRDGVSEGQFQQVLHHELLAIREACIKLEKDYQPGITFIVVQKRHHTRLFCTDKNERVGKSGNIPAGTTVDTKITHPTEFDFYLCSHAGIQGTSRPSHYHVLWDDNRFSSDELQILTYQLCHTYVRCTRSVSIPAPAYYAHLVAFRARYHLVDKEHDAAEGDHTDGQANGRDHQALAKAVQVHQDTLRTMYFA

B1: GTGTTCCA (ssRNA)
RNA 1: GAGUUCUACAGUCCGACGAUCCCAACGUGUUCCACACCUGGAAUUCUCGGGUGCCAA
RNA 2: UGGAGUGUGACAAUGGUGUUUG
DNA 1: GATCGTCGGACTGTAGAACTC
DNA 2: TTGGCACCCGAGAATTCCA
modifications: constant regions annealed to DNA blockers; guide miR-122 5' phosphate
Turning to B1, the binding signal with AGO2 L192P was 0.444 fold enrichment over input; with AGO2 A367P it was 0.197 fold enrichment over input; in the assay with AGO2 T357M, 0.556 fold enrichment over input; in the assay with AGO2 F182del, 0.125 fold enrichment over input.

B2: ACACTTTG (ssRNA)
RNA 1: GAGUUCUACAGUCCGACGAUCCCAACACACUUUGCACCUGGAAUUCUCGGGUGCCAA
RNA 2: UGGAGUGUGACAAUGGUGUUUG
DNA 1: GATCGTCGGACTGTAGAACTC
DNA 2: TTGGCACCCGAGAATTCCA
modifications: constant regions annealed to DNA blockers; guide miR-122 5' phosphate
As to B2, the binding signal was 0.388 fold enrichment over input in the assay with AGO2 L192P, 0.177 fold enrichment over input with AGO2 A367P and 0.494 fold enrichment over input in the assay with AGO2 T357M.

B3: ATATCTTA (ssRNA)
RNA 1: GAGUUCUACAGUCCGACGAUCCCAACAUAUCUUACACCUGGAAUUCUCGGGUGCCAA
RNA 2: UGGAGUGUGACAAUGGUGUUUG
DNA 1: GATCGTCGGACTGTAGAACTC
DNA 2: TTGGCACCCGAGAATTCCA
modifications: constant regions annealed to DNA blockers; guide miR-122 5' phosphate
As for B3, the binding signal with AGO2 L192P is 0.456 fold enrichment over input; in the assay with AGO2 A367P, 0.179 fold enrichment over input; in the assay with AGO2 T357M, 0.593 fold enrichment over input.

B4: GCATTCTA (ssRNA)
RNA 1: GAGUUCUACAGUCCGACGAUCCCAACGCAUUCUACACCUGGAAUUCUCGGGUGCCAA
RNA 2: UGGAGUGUGACAAUGGUGUUUG
DNA 1: GATCGTCGGACTGTAGAACTC
DNA 2: TTGGCACCCGAGAATTCCA
modifications: constant regions annealed to DNA blockers; guide miR-122 5' phosphate
As to B4, the binding signal was 0.45 fold enrichment over input with AGO2 L192P, 0.181 fold enrichment over input with AGO2 A367P and 0.63 fold enrichment over input in the assay with AGO2 T357M.

B5: ACATTCCG (ssRNA)
RNA 1: GAGUUCUACAGUCCGACGAUCCCAACACAUUCCGCACCUGGAAUUCUCGGGUGCCAA
RNA 2: UGGAGUGUGACAAUGGUGUUUG
DNA 1: GATCGTCGGACTGTAGAACTC
DNA 2: TTGGCACCCGAGAATTCCA
modifications: constant regions annealed to DNA blockers; guide miR-122 5' phosphate
B5: the binding signal in the assay with AGO2 L192P was 0.382 fold enrichment over input; in the assay with AGO2 A367P, 0.156 fold enrichment over input; with AGO2 T357M, 0.428 fold enrichment over input; with AGO2 F182del it was 0.178 fold enrichment over input.

B6: GTGCTTTG (ssRNA)
RNA 1: GAGUUCUACAGUCCGACGAUCCCAACGUGCUUUGCACCUGGAAUUCUCGGGUGCCAA
RNA 2: UGGAGUGUGACAAUGGUGUUUG
DNA 1: GATCGTCGGACTGTAGAACTC
DNA 2: TTGGCACCCGAGAATTCCA
modifications: constant regions annealed to DNA blockers; guide miR-122 5' phosphate
As for B6, the binding signal was 0.45 fold enrichment over input with AGO2 L192P, 0.177 fold enrichment over input with AGO2 A367P and 0.623 fold enrichment over input with AGO2 T357M.

B7: ACACCCTG (ssRNA)
RNA 1: GAGUUCUACAGUCCGACGAUCCCAACACACCCUGCACCUGGAAUUCUCGGGUGCCAA
RNA 2: UGGAGUGUGACAAUGGUGUUUG
DNA 1: GATCGTCGGACTGTAGAACTC
DNA 2: TTGGCACCCGAGAATTCCA
modifications: constant regions annealed to DNA blockers; guide miR-122 5' phosphate
In the case of B7, the binding signal with AGO2 L192P was 0.472 fold enrichment over input; with AGO2 A367P it was 0.217 fold enrichment over input; with AGO2 T357M it was 0.558 fold enrichment over input; with AGO2 F182del, 0.942 fold enrichment over input.

B8: ATGCTTTA (ssRNA)
RNA 1: GAGUUCUACAGUCCGACGAUCCCAACAUGCUUUACACCUGGAAUUCUCGGGUGCCAA
RNA 2: UGGAGUGUGACAAUGGUGUUUG
DNA 1: GATCGTCGGACTGTAGAACTC
DNA 2: TTGGCACCCGAGAATTCCA
modifications: constant regions annealed to DNA blockers; guide miR-122 5' phosphate
For B8, the binding signal in the assay with AGO2 L192P is 0.487 fold enrichment over input; with AGO2 A367P, 0.175 fold enrichment over input; with AGO2 T357M, 0.582 fold enrichment over input.

B9: GCGCTTTA (ssRNA)
RNA 1: GAGUUCUACAGUCCGACGAUCCCAACGCGCUUUACACCUGGAAUUCUCGGGUGCCAA
RNA 2: UGGAGUGUGACAAUGGUGUUUG
DNA 1: GATCGTCGGACTGTAGAACTC
DNA 2: TTGGCACCCGAGAATTCCA
modifications: constant regions annealed to DNA blockers; guide miR-122 5' phosphate
In the case of B9, the binding signal was 0.493 fold enrichment over input with AGO2 L192P, 0.201 fold enrichment over input with AGO2 A367P and 0.695 fold enrichment over input with AGO2 T357M.

B10: GTATTTTA (ssRNA)
RNA 1: GAGUUCUACAGUCCGACGAUCCCAACGUAUUUUACACCUGGAAUUCUCGGGUGCCAA
RNA 2: UGGAGUGUGACAAUGGUGUUUG
DNA 1: GATCGTCGGACTGTAGAACTC
DNA 2: TTGGCACCCGAGAATTCCA
modifications: constant regions annealed to DNA blockers; guide miR-122 5' phosphate
Consider B10, for which the figures for the binding signal with AGO2 L192P, with AGO2 A367P and in the assay with AGO2 T357M were 0.481 fold enrichment over input, 0.166 fold enrichment over input and 0.617 fold enrichment over input, respectively.

B11: GCGCCCTG (ssRNA)
RNA 1: GAGUUCUACAGUCCGACGAUCCCAACGCGCCCUGCACCUGGAAUUCUCGGGUGCCAA
RNA 2: UGGAGUGUGACAAUGGUGUUUG
DNA 1: GATCGTCGGACTGTAGAACTC
DNA 2: TTGGCACCCGAGAATTCCA
modifications: constant regions annealed to DNA blockers; guide miR-122 5' phosphate
For the molecule B11, the results for the binding signal in the assay with AGO2 L192P, with AGO2 A367P and with AGO2 T357M were 0.424 fold enrichment over input, 0.172 fold enrichment over input and 0.675 fold enrichment over input, respectively.
